A selection: hits, their analogues and other compounds. The true share with any hit is near 1.2%.
VDR inh = vitamin D3 receptor (human) inhibition | VDR-SRC2-3 peptide fluorescence polarization, 2 h | AID 504847 | P11473 | Potency, µM, without a hit: max response, negative = inhibition, most hits filed as inhibitors | 400,000 compounds, 0.93% hits
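Inhibition of the VDR/SRC2-3 peptide interaction is quantified by fluorescence polarization. Compounds (23 nl, pintool) incubate with the reagents for 2 hours at ambient room temperature.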
TexasRed fluor = alters Texas Red total fluorescence, flagging assay interference; TRb/SRC2 Texas Red total fluorescence interference; Potency, µM (highest dose often 106 µM), for the others: at the top dose fluorescence change, negative = quenching; 280,000 compounds, 0.29% hits; AID 1479; active = well fitted curve in either direction with a large enough effect; inconclusive = small, poorly fitted or top-dose-only effect
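Flags fluorescent or light-absorbing compounds by total fluorescence, S + 2P, at 555 nm excitation and 632 nm emission. Mixture: 20 nM Texas Red SRC2 peptide, 0.6 uM human TRb LBD, 1 uM T3, 5% DMSO; compound exposure 5 h at ambient temperature.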
TRb-SRC2 inh = TRbeta-SRC2 interaction inhibition; 280,000 compounds, 0.065% hits; Potency, µM (highest dose often 106 µM), for inactives: at the highest dose activity change, negative = inhibition, usual class: inhibitors; P10828; TRbeta-SRC2 peptide binding, fluorescence polarization; receptor liganded with 1 µM T3;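 note: plate controls were bound peptide for no effect and peptide without receptor for full effect; nearly all actives have a fitted effect of over 50% in size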
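Polarization signal, normalized between peptide-alone and full complex controls, measured compound effects on T3-liganded human TRb LBD (0.6 uM) binding 20 nM Texas Red SRC2 peptide after 5 hr.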
RGS12 GoLoco inh = RGS12 GoLoco-Gai1 interaction inhibition. AID 880. 230,000 compounds, 0.44% hits. Potency, µM (titrated, usually from 61.6 µM), inactives show at the highest dose activity, negative = inhibition, usual class: inhibitors. Gai1:RGS12 GoLoco peptide FP, rhodamine, 10 min; active = well fitted inhibition curve with a large enough effect, not every such curve was filed as active; inactive = no such curve, though single readings can be large or run the other way; note: nearly all actives have a fitted effect of over 30% in size
Target sequence (P63096 whole entry, looked up): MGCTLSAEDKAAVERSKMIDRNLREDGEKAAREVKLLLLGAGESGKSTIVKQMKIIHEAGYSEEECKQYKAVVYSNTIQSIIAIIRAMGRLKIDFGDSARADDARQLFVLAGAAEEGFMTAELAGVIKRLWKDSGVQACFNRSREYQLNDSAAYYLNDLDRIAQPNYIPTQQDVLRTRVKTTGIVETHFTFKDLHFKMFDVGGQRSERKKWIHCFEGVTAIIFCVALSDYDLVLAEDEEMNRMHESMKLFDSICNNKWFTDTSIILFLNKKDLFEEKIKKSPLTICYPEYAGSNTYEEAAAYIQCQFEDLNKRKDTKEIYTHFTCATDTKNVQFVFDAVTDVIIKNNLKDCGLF
KAT2A inh = inhibitors of human GCN5L2 histone acetyltransferase; GCN5L2 HAT assay, ThioGlo1 CoA-SH fluorescence; Q92830; Potency, µM (doses to about 58.9 µM), inactives show at the top dose activity change, negative = inhibition, most hits filed as inhibitors; AID 504327; 390,000 compounds, 0.21% hits
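Preincubate 20nM GCN5L2 with compound 15 min, RT → add 50uM ThioGlo1 + 75uM H3(1-25) + 70uM acetyl-CoA → read fluorescence 0 and 20 min. Primary qHTS; fluorescent artifacts likely.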
* hit, by the source's call; ? = inconclusive; . = no result shown; [ ] = another dose, or the depositor's remark. Unless noted, calls come from the whole dose curve; as a rule, active = well fitted curve in the direction sought with a large enough effect; inconclusive = small, poorly fitted or top-dose-only effect, or another doubt; inactive = no such curve, though single readings can be large; an effect the other way counts as inactive or inconclusive. Unless noted, % is set by controls: 0 for no effect and ±100 for the full control effect; potency is the fitted concentration of half-maximal effect.

SMILES | VDR inh | TexasRed fluor | TRb-SRC2 inh | RGS12 GoLoco inh | KAT2A inh
NCCC[C@@H](CC(=O)N[C@@H]1CCNC[C@H]1C(=O)N[C@H](CC(=O)N[C@@H](CCC(=O)O)CC(=O)O)Cc1c[nH]c2ccccc12)NC(=O)C[C@H](Cc1c[nH]c2ccccc12)NC(=O)[C@@H]1CCCC[C@H]1N | 8.7% | -1.6% | -4.2% | -1.3% | .
O=C(O)c1cccc(-n2cccc2C=C2C(=O)c3ccccc3C2=O)c1 | 8.8% | -10.4% | 6.2% | 20.2% | -22.9%
CCCCC/C=C/C=C1/C(=O)C=C[C@@H]1C/C=C\CCCC(=O)O | 20µM* | 0.6% | 0.9% | -10.5% | ?
Cc1cc(C)n2c(Nc3ccccc3)c(-c3ccc(C)o3)nc2n1 | 6.9% | . | . | . | .
CC(C)(C)c1cc(C(=O)CCN2CCOCC2)cc(C(C)(C)C)c1O | 50.1µM* | . | . | . | -0.2%
CCCCC(CC)COCC1CO1 (configuration not stated) | . | -1.7% | -3.2% | -14.9% | .
O=C1C(=Cc2cccn2-c2ccc(O)cc2)C(=O)c2ccccc21 | 19.7% | -3.0% | -1.7% | 20µM* | -7.8%
CC(=O)OCC1=C[C@H]2[C@@H]3C(C)(C)[C@]3(OC(C)=O)C[C@@H](C)[C@]2(O)[C@@H]2C=C(C)C(=O)[C@@]2(O)C1 | 0.9% | -2.4% | 2.3% | . | 2.3%
O=c1c2ccccc2sn1-c1ccc(F)cc1 | 15.8µM* | . | . | . | 2µM*
COc1ccc2c3c([nH]c2c1)[C@H]1C[C@@H]2[C@@H](C[C@@H](O)[C@H](OC)[C@H]2C(=O)O)CN1CC3 | . | . | . | 8.8%[14.2 µM] | .
CO/N=C/c1ccc(Oc2ccc(C)cc2)c([N+](=O)[O-])c1 | 28.2µM* | -1.2% | -8.1% | -8.9% | -11.5%
CCC1CC=CC2C1C(=O)N(Cc1ccccc1)C2c1ccoc1 (configuration not stated) | 79.4µM* | 1.0% | 3.9% | . | .
CCOc1ccc(-n2c(N)c(C(=O)N3CCN(C)CC3)sc2=S)cc1 | -3.1% | -1.1% | -5.4% | 4.3% | -1.4%
COc1cccc(C2=Nn3c(nnc3-c3ccccc3C)SC2)c1 | . | -3.4% | 2.2% | . | .
CCCC[C@H](NC(=O)[C@H](CO)NC(=O)[C@H](Cc1ccc(O)cc1)NC(=O)[C@H](CO)NC(C)=O)C(=O)N[C@@H](CCC(=O)O)C(=O)N[C@@H](Cc1cnc[nH]1)C(=O)N[C@H](Cc1ccccc1)C(=O)N[C@@H](CCCNC(=N)N)C(=O)N[C@@H](Cc1c[nH]c2ccccc12)C(=O)NCC(=O)N[C@@H](CCCCN)C(=O)N1CCC[C@H]1C(=O)N[C@H](C(N)=O)C(C)C | 1.2% | 5.0% | 4.7% | . | -3.1%
CCOC(=O)[C@H](C)Oc1ccc(Oc2nc3ccc(Cl)cc3o2)cc1 | . | -1.2%[201 µM] | 4.6%[201 µM] | . | .
Cc1ccc(CN2C(=O)C(=O)c3cc(C)ccc32)cc1 | ? | . | . | . | -4.8%
O=C(CSc1nccn(-c2cccc(F)c2)c1=O)Nc1ccc(Cl)cc1F | 89.1µM* | . | . | . | -10.1%
COc1ccccc1NS(=O)(=O)c1cc(N)ccc1N1CCCC1 | 89.1µM* | . | . | . | -13.7%
COC(C(=O)C(O)C(C)O)C1Cc2cc3cc(OC4CC(OC5CC(O)C(O)C(C)O5)C(O)C(C)O4)c(C)c(O)c3c(O)c2C(=O)C1OC1CC(OC2CC(OC3CC(C)(O)C(O)C(C)O3)C(O)C(C)O2)C(O)C(C)O1 (configuration not stated) | ? | . | . | . | 0.2%
CCOC(=O)CCN1C(=O)[C@H]2[C@H]3[C@H](O)[C@H](O)C/C(=N/NC(=O)OCC)[C@H]3CC[C@@H]2C1=O | . | 2.0%[11.2 µM] | 5.3%[11.2 µM] | . | .
c1ccc(Oc2c3ccccc3nc3ccccc23)cc1 | 44.7µM* | -11.1% | 10.3% | -0.7% | ?
CN(C)/C=C(/C(=O)c1ccc(Cl)cc1)n1cncn1 | 12.6% | -3.5% | -1.7% | 11.5% | -4.9%
COC(=O)CN1C(=O)[C@@H]2[C@H](C1=O)[C@@H]1CC(C(=O)OC)=C[C@@H](C(=O)OC)C3C1=C(C(=O)C31CCCCC1)[C@@H]2C (some centres not stated) | -14.2% | -2.6% | -0.5% | . | .
CN(C)c1ccc(C(=C2C=CC(=[N+](C)C)C=C2)c2c(O)c(S(=O)(=O)[O-])cc3cc(S(=O)(=O)O)ccc23)cc1 | 87.7% | ? | 9.3% | . | ?
SMILES | VDR inh | TexasRed fluor | TRb-SRC2 inh | RGS12 GoLoco inh | KAT2A inh
Cc1cc2nc3c(=O)[nH]c(=O)nc-3n(C)c2cc1C=O | -29.0% | 1.2% | 0.9% | 10µM* | 28.2µM*
O=C(OCC(=O)N1N=C(c2ccc(Cl)cc2)CC1c1ccco1)c1cccnc1 (configuration not stated) | 39.8µM* | . | . | . | ?
CC(C)CO/N=C1/C[C@@H](O)[C@@H](O)[C@@H]2[C@@H]3C(=O)N(c4cccc(Oc5ccccc5)c4)C(=O)[C@H]3CC[C@H]12 | . | -0.3%[11.2 µM] | -2.9%[11.2 µM] | . | .
CC(C)(C)c1nn(-c2ccccc2)c2[nH]c(=O)c(CNc3ccc4c(c3)OCCO4)cc12 | 18.2% | -0.7% | 3.0% | -4.5% | 35.5µM*
CC1(C)OC(C(O)(c2cccc3c2oc2ccccc23)c2cccc3c2oc2ccccc23)C(C(O)(c2cccc3c2oc2ccccc23)c2cccc3c2oc2ccccc23)O1 (configuration not stated) | . | -14.0%[11.2 µM] | 3.2%[11.2 µM] | . | .
C=CC1=C(C)C2=NC1=CC1=NC(=CC3=NC(=CC4=NC(=C2)C(C)=C4CCC(=O)O)C(CCC(=O)O)=C3C)C(C=C)=C1C.[Zn] | ? | 28.2µM*[fluorescent] | 12.6µM* | 5.62µM* | -13.8%
CCOC(=O)c1nn(-c2ccc(C)cc2)c(=O)c2c(N)scc12 | 12.6µM* | -0.8% | -4.1% | -6.5% | -29.0%
O=C1C=CC(=O)N1 | 39.8µM* | . | . | . | -3.6%
